In PubChem BioAssay (NCI):
Values joined by “and” are separate entries in the source; they are usually repeats but may differ in a detail not shown here. Equal entries are not always repeated. About 79,000 compounds went through this panel and 15% of them were active in at least one assay; those are over-represented in the sample as a whole. More than one record can exist for a structure, and the calls need not agree. Active and inactive are the calls of the source. Rule as the data show it: active = growth inhibition above about 70%; inactive = the rest.

Key:
[1] = NCI Yeast Anticancer Drug Screen. Data for the rad50 strain (AID 155);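 also: 0% = growth of vehicle-only cultures of the same strain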; conditions: S. cerevisiae rad50 strain growth inhibition, stronger effect = higher value
Procedure, shortened: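 Relative growth inhibition (compound vs vehicle) was measured in yeast with a defined repair-gene alteration.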

[2] = NCI Yeast Anticancer Drug Screen. Data for the mec2-1 strain (AID 157); conditions: S. cerevisiae mec2-1 strain, stronger effect = higher value
Procedure, shortened: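 Test agents were screened against the mec2-1 yeast strain, with defined DNA repair or cell cycle alteration. Growth was scored as inhibition against vehicle-only controls.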

[3] = NCI Yeast Anticancer Drug Screen. Data for the sgs1 mgt1 strain (AID 161);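 also: 0% = growth of cultures given vehicle only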; conditions: S. cerevisiae sgs1 mgt1 strain, stronger effect = higher value
Procedure, shortened: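 Inhibition of yeast growth, normalised to vehicle-treated controls, is reported for a strain bearing genetic alterations in DNA damage repair.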

[4] = NCI Yeast Anticancer Drug Screen. Data for the cln2 rad14 strain (AID 165);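 also: 0% = growth equal to vehicle treated cultures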; conditions: S. cerevisiae cln2 rad14 strain, stronger effect = higher value
Procedure, shortened: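 Growth of compound-exposed yeast (cln2 rad14 genotype) measured and expressed as inhibition relative to vehicle.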

[5] = NCI Yeast Anticancer Drug Screen. Data for the bub3 strain (AID 167); conditions: S. cerevisiae bub3 mutant strain, stronger effect = higher value
Procedure, shortened: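 Screening used yeast with an engineered genetic alteration affecting cell cycle control. Compound-exposed cultures were compared with vehicle cultures, and reduced growth was taken as inhibition.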

[6] = NCI Yeast Anticancer Drug Screen. Data for the mlh1 rad18 strain (AID 175); conditions: S. cerevisiae mlh1 rad18 strain growth inhibition, stronger effect = higher value
Procedure, shortened: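 In this whole-cell yeast screen, a strain with altered DNA damage repair is challenged with compound, and its growth is measured against matched vehicle-treated controls.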

[7] = NCI Yeast Anticancer Drug Screen. Data for the wt1 strain (AID 149);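 also: 0% = growth of vehicle-treated wt1 cultures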; conditions: S. cerevisiae wt1 strain (SPY 50644) growth inhibition, stronger effect = higher value
Procedure, shortened: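 Using yeast strain wt1, compound-induced growth inhibition was determined against vehicle-treated cultures.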

[8] = NCI Yeast Anticancer Drug Screen. Data for the mgt1 strain (AID 153); conditions: S. cerevisiae mgt1 mutant growth inhibition, stronger effect = higher value
Procedure, shortened: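 After exposure of the mgt1 yeast mutant to compound, growth was measured and reported as inhibition compared with vehicle controls.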

[9] = NCI Yeast Anticancer Drug Screen. Data for the rad14 strain (AID 159);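 also: 0% = growth of vehicle-treated control cultures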; conditions: S. cerevisiae rad14 strain growth inhibition, stronger effect = higher value
Procedure, shortened: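 Screen for anticancer potential: a yeast strain altered in DNA damage repair is grown with compound, and reduced growth is quantified against vehicle controls.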

[10] = NCI Yeast Anticancer Drug Screen. Data for the CLN2oe strain (AID 163);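 also: 0% = growth of vehicle-only control cultures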; conditions: S. cerevisiae CLN2oe strain, stronger effect = higher value
Procedure, shortened: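 Here, growth inhibition in a cell-cycle-altered yeast strain after compound exposure was quantified against vehicle control growth.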

[11] = NCI Yeast Anticancer Drug Screen. Data for the wt2 strain (AID 169);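 also: 0% = growth of vehicle-treated yeast cultures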; conditions: S. cerevisiae wt2 strain growth inhibition, stronger effect = higher value
Procedure, shortened: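 Genetically defined yeast strains from a DNA-repair/cell-cycle panel were used. Compound-exposed yeast growth was measured, and the inhibition was calculated relative to vehicle treatment.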

[12] = NCI Yeast Anticancer Drug Screen. Data for the mlh1 strain (AID 171);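 also: 0% = growth of vehicle-treated control cultures of the same strain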; conditions: S. cerevisiae mlh1 strain growth inhibition, stronger effect = higher value
Procedure, shortened: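 Here the genetically defined yeast mutant is grown with each compound, and the extent to which its growth falls below that of vehicle-exposed cells is reported.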

[13] = NCI Yeast Anticancer Drug Screen. Data for the sgs1 strain (AID 173);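 also: 0% = growth of vehicle-only control cultures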; conditions: S. cerevisiae sgs1 mutant, stronger effect = higher value
Procedure, shortened: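 Relative growth inhibition, referenced to vehicle, was determined in a yeast strain with a defined alteration affecting DNA damage repair or cell cycle control after compound exposure.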

[14] = NCI Yeast Anticancer Drug Screen. Data for the rad18 strain (AID 177); conditions: S. cerevisiae rad18 mutant growth inhibition, stronger effect = higher value
Procedure, shortened: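 Screen uses a yeast strain with a defined lesion in DNA damage repair; compound effect is read as loss of growth compared to untreated vehicle cultures.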

[15] = at 5.0 µM (retest, dose inferred, filed as 0.5)
[16] = at 50.0 µM (retest, dose inferred, filed as 5.0)

In the case of `O=C(O)c1ccccc1.[Ag]`, the growth inhibition ([1]; at 1.2 µM) is reported as 95% (active), the growth inhibition ([1]; at 3.7 µM) is reported as 101% (active) and the growth inhibition [1, 15] is reported as 97% (active) and 58% (inactive). For the same compound, the growth inhibition ([1]; at 11.0 µM) was 99% (active), the growth inhibition ([1]; at 33.0 µM) was 99% (active) and the growth inhibition [1, 16] was 99% (active) and 98% (active). The growth inhibition ([1]; at 50.0 µM) was 90.8% (active) and 91.2% (active), the growth inhibition ([1]; at 100.0 µM) was 99% (active) and the growth inhibition ([2]; at 1.2 µM) was 89% (active). The growth inhibition ([2]; at 3.7 µM) was 101% (active), the growth inhibition [2, 15] was 95% (active) and 60% (inactive) and the growth inhibition ([2]; at 11.0 µM) was 99% (active). For the same compound, the growth inhibition ([2]; at 33.0 µM) was 99% (active), the growth inhibition [2, 16] was 99% (active) and the growth inhibition ([2]; at 50.0 µM) was 93.2% (active) and 93% (active). The growth inhibition ([2]; at 100.0 µM) was 99% (active), the growth inhibition [3, 15] was 99% (active) and -5% (inactive) and the growth inhibition [3, 16] was 98% (active) and 99% (active). For the same compound, the growth inhibition ([3]; at 50.0 µM) was 93.1% (active) and 93.5% (active), the growth inhibition [4, 15] was 36% (inactive) and 39% (inactive) and the growth inhibition [4, 16] was 97% (active) and 100% (active). For the same compound, the growth inhibition ([4]; at 50.0 µM) was 91.6% (active) and 91.4% (active), the growth inhibition ([5]; at 1.2 µM) was 93% (active) and the growth inhibition ([5]; at 3.7 µM) was 101% (active). For the same compound, the growth inhibition [5, 15] was 100% (active) and -1% (inactive), the growth inhibition ([5]; at 11.0 µM) was 99% (active) and the growth inhibition ([5]; at 33.0 µM) was 99% (active). For the same compound, the growth inhibition [5, 16] was 98% (active) and 99% (active), the growth inhibition ([5]; at 50.0 µM) was 91.5% (active) and the growth inhibition ([5]; at 100.0 µM) was 99% (active). For the same compound, the growth inhibition [6, 15] was 99% (active) and 40% (inactive), the growth inhibition [6, 16] was 99% (active) and 100% (active) and the growth inhibition ([6]; at 50.0 µM) was 90.8% (active) and 91.3% (active).
With `CC(C)(C)c1cc([N+](=O)[O-])cc([N+](=O)[O-])c1O` the growth inhibition ([7]; at 1.2 µM) was -16% (inactive), the growth inhibition ([7]; at 3.7 µM) was -23% (inactive) and the growth inhibition ([7]; at 11.0 µM) was -7% (inactive). The growth inhibition ([7]; at 33.0 µM) was 12% (inactive), the growth inhibition ([7]; at 100.0 µM) was 38% (inactive) and the growth inhibition ([8]; at 1.2 µM) was -52% (inactive). For the same compound, the growth inhibition ([8]; at 3.7 µM) was -34% (inactive), the growth inhibition ([8]; at 11.0 µM) was 21% (inactive) and the growth inhibition ([8]; at 33.0 µM) was -11% (inactive). The growth inhibition ([8]; at 100.0 µM) was 43% (inactive), the growth inhibition ([1]; at 1.2 µM) was -24% (inactive) and the growth inhibition ([1]; at 3.7 µM) was -26% (inactive). The growth inhibition [1, 15] was 46% (inactive), the growth inhibition ([1]; at 11.0 µM) was -5% (inactive) and the growth inhibition ([1]; at 33.0 µM) was 1% (inactive). For the same compound, the growth inhibition [1, 16] was 100% (active), the growth inhibition ([1]; at 50.0 µM) was 78.8% (active) and the growth inhibition ([1]; at 100.0 µM) was 22% (inactive). The growth inhibition ([2]; at 1.2 µM) was -61% (inactive), the growth inhibition ([2]; at 3.7 µM) was -47% (inactive) and the growth inhibition [2, 15] was 66% (inactive). For the same compound, the growth inhibition ([2]; at 11.0 µM) was -25% (inactive), the growth inhibition ([2]; at 33.0 µM) was -8% (inactive) and the growth inhibition [2, 16] was 99% (active). For the same compound, the growth inhibition ([2]; at 50.0 µM) was 72.2% (active), the growth inhibition ([2]; at 100.0 µM) was 7% (inactive) and the growth inhibition ([9]; at 1.2 µM) was -19% (inactive). The growth inhibition ([9]; at 3.7 µM) was -12% (inactive), the growth inhibition ([9]; at 11.0 µM) was 6% (inactive) and the growth inhibition ([9]; at 33.0 µM) was 26% (inactive). The growth inhibition ([9]; at 100.0 µM) was 29% (inactive), the growth inhibition [3, 15] was 0% (inactive) and the growth inhibition [3, 16] was 38% (inactive). For the same compound, the growth inhibition ([3]; at 50.0 µM) was 84.3% (active), the growth inhibition ([10]; at 1.2 µM) was 9% (inactive) and the growth inhibition ([10]; at 3.7 µM) was 1% (inactive). For the same compound, the growth inhibition ([10]; at 11.0 µM) was 12% (inactive), the growth inhibition ([10]; at 33.0 µM) was 25% (inactive) and the growth inhibition ([10]; at 100.0 µM) was 28% (inactive). The growth inhibition [4, 15] was 46% (inactive), the growth inhibition [4, 16] was 21% (inactive) and the growth inhibition ([4]; at 50.0 µM) was 73.4% (active). The growth inhibition ([5]; at 1.2 µM) was -17% (inactive), the growth inhibition ([5]; at 3.7 µM) was -15% (inactive) and the growth inhibition [5, 15] was -13% (inactive). For the same compound, the growth inhibition ([5]; at 11.0 µM) was -2% (inactive), the growth inhibition ([5]; at 33.0 µM) was 9% (inactive) and the growth inhibition [5, 16] was 39% (inactive). The growth inhibition ([5]; at 50.0 µM) was 68.6% (inactive), the growth inhibition ([5]; at 100.0 µM) was 21% (inactive) and the growth inhibition ([11]; at 1.2 µM) was -35% (inactive). For the same compound, the growth inhibition ([11]; at 3.7 µM) was -29% (inactive), the growth inhibition ([11]; at 11.0 µM) was -11% (inactive) and the growth inhibition ([11]; at 33.0 µM) was 23% (inactive). For the same compound, the growth inhibition ([11]; at 100.0 µM) was 47% (inactive), the growth inhibition ([12]; at 1.2 µM) was -38% (inactive) and the growth inhibition ([12]; at 3.7 µM) was -33% (inactive). For the same compound, the growth inhibition ([12]; at 11.0 µM) was -4% (inactive), the growth inhibition ([12]; at 33.0 µM) was 10% (inactive) and the growth inhibition ([12]; at 100.0 µM) was 42% (inactive). For the same compound, the growth inhibition ([13]; at 1.2 µM) was -20% (inactive), the growth inhibition ([13]; at 3.7 µM) was -8% (inactive) and the growth inhibition ([13]; at 11.0 µM) was 15% (inactive). For the same compound, the growth inhibition ([13]; at 33.0 µM) was 40% (inactive), the growth inhibition ([13]; at 100.0 µM) was 46% (inactive) and the growth inhibition [6, 15] was 50% (inactive). For the same compound, the growth inhibition [6, 16] was 100% (active), the growth inhibition ([6]; at 50.0 µM) was 67.7% (inactive) and the growth inhibition ([14]; at 1.2 µM) was -30% (inactive). The growth inhibition ([14]; at 3.7 µM) was -13% (inactive), the growth inhibition ([14]; at 11.0 µM) was -18% (inactive) and the growth inhibition ([14]; at 33.0 µM) was 17% (inactive). For the same compound, the growth inhibition ([14]; at 100.0 µM) was 30% (inactive).
